About 83,000 compounds went through this panel and 20% of them were active in at least one assay; those are over-represented in the sample as a whole.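 Interpretation: 100, growth as untreated; towards 0, rising growth inhibition; 0, no net growth; 0 to -100, cell death. Compounds scoring below 10 were considered active.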 Active and inactive are the calls of the source.

This assay has as its system HL-60(TB) leukemia. Put plainly: NCI-60 one-dose screen, 48 h (100 = growth as untreated, 0 = no growth, -100 = all killed). The note with it: 10 µM unless noted.
As for `Cc1c2cnccc2c(C)c2c1c1cc(C#N)ccc1n2C`, the growth is -48.8% (active).

Regarding `CCc1ccc2c(c1)N(CCO)C1=C(C(=O)OC1)C2c1cccc(Cl)c1` (stereo not given), the growth was -19.4% (active). On to `CC1CCCCN1C(=S)Nc1ccc(S(=O)(=O)N2CCCCC2)cc1` (stereo not given), for which the growth is 102% (inactive). Turning to `COc1ncnc2c1cnn2C`, the growth was 114% (inactive). In the case of `O=C(CCCCCCSc1nc(-c2ccccc2)cc(-c2ccc(Cl)cc2)n1)NO`, the growth was -37.5% (active). Take `COC(=O)[C@]1(C)CCC[C@]2(C)c3ccc(C(C)C)cc3C(=O)[C@@H](Br)[C@@H]12`: the growth was 68.1% (inactive). As for `CC(C)c1ccc2nc3ccc(C(=O)NCCN4CCN(c5ccccc5)CC4)cn3c(=O)c2c1`, the growth was 74.9% (inactive). With `c1ccc(Cc2cccc[n+]2C(c2ccccc2)c2ccccc2)cc1`, the growth is 4.63% (active). Turning to `COc1ccc(C(=O)N2c3ccccc3Sc3ccccc32)c(C(F)(F)F)c1`, the growth is 2.01% (active). On to `O=C(Nc1cccc2[nH]c(C(F)(F)F)nc12)c1ccc(-n2cnnn2)cc1`, for which the growth is 1.31% (active). Turning to `COc1cc2cc3c(=O)n4c(cc5cc(OC)ncc54)c(=O)n3c2cn1`, the growth was 89.3% (inactive). For the compound `NC(=O)C1(N2CCCCC2)CCN(CCCC(=O)c2ccc(F)cc2)CC1`, the growth was 9.84% (active). For the compound `O=S(=O)(c1ccc(NCSc2nc3ccccc3s2)cc1)c1ccc(NCSc2nc3ccccc3s2)cc1`, the growth was 72.7% (inactive).

As to `O=C1Nc2ccc(Cl)cc2/C1=C/c1cccs1`, the growth is 98% (inactive). On to `CCN1CCN(C(=O)[C@]23CC[C@@H](C)[C@H](C)[C@H]2C2=CC[C@@H]4[C@@]5(C)C/C(=C/c6cccc(OC)c6OC)C(=O)C(C)(C)[C@@H]5CC[C@@]4(C)[C@]2(C)CC3)CC1`, for which the growth was 2.97% (active). Regarding `CCC1C[N+]2=C(c3cc(OC)c(OC)cc3CC2)c2c1cc1n2CCc2cc(OC)c(OC)cc2-1` (stereo not given), the growth is 8.26% (active). For `CCCCOc1nc2ccc(C)cc2cc1/C=C/C(=O)/C=C(O)/C=C/c1cc2cc(C)ccc2nc1OCCCC`, the growth is 99% (inactive). As for `Cc1ccc2nc3c(cc2c1)CSc1nnc(-c2ccc[nH]c2=S)n1N3`, the growth was 102% (inactive). Take `COc1ccc(F)cc1/C=C/C(=O)/C=C(/C=C/c1cc(F)ccc1OC)OB(F)F`: the growth was -8.82% (active). As to `N#Cc1ccc(N2Cc3cc(Cl)ccc3OC3=C2C(=O)N(Cc2ccccc2)C3=O)cc1`, the growth is -48.2% (active). Regarding `Cc1onc2c(-c3ccccc3)n[nH]c(=O)c12`, the growth was 90.2% (inactive).

For `COc1cc(-c2ccc(NC(=O)NC3CC3)c(OC)c2)ccc1NC(=O)NC1CC1`, the growth was 43.6% (inactive). As for `CC1=C(/C=C/C(C)=C/C=C(C(=O)O)\C(C)=C\C(=O)O)C(C)(C)CCC1`, the growth is 85.3% (inactive). For `CCS(=O)(=O)N1CCN(c2ccc(Nc3ncc(C(N)=O)c(NC4CC4)n3)cc2)CC1`, the growth is 71.2% (inactive). Turning to `O=C1CC[C@H](c2ccc(O)c3c2C(=O)[C@@H]2O[C@@H]2C3=O)c2cccc(O)c21`, the growth was -20.5% (active).

Take `CCN1C(=O)N(CC)C2C1NC(=S)N2/N=C/C=C/c1ccccc1OC` (stereo not given): the growth is -20.8% (active). In the case of `COc1ccc(/C=C(\C#N)n2nnc3ccc(Cl)cc32)cc1`, the growth was 86.6% (inactive). For the compound `COC(=O)C1=C(C(=O)Nc2cccnc2)C2OC1(C(Cc1ccccc1)Oc1ccccc1)C1OC21` (stereo not given), the growth was -56.2% (active). For the compound `C=CN(C(=O)N1CCN(c2cc3c(cc2F)c(=O)c(C(=O)O)cn3C2CC2)CC1)c1nc(-c2ccc(C)cc2)cs1`, the growth was -27.2% (active). The figure for `O=C1NC(=O)C2C(=O)NC(=O)C1C21CCc2ccccc21` (stereo not given) is 117% (inactive); for `CC1(C)CC(=O)CC2(C1)N=C(N)Nc1nc3ccccc3n12` (stereo not given) it is 92.5% (inactive); for `Nc1c2c(c(O)c3c1=C(CO)C=N3)=NCCS2` it is -33.7% (active).

Regarding `CCCCCCCCCCCCCC`, the growth is 87% (inactive). On to `c1ccc(-c2n[nH]c(-c3ccccn3)n2)nc1`, for which the growth was 105% (inactive). With `O=C(CNc1ccc(Cl)cc1)Nc1ccc(-c2nc3ccccc3s2)cc1`, the growth was 71% (inactive). Next, `CC(=O)Nc1cscc1NC(C)=O`: 96.7% (inactive). Next, `CSc1ccc2c(c1)c(CCN)c(C)n2Cc1ccc(Cl)c(Cl)c1`: -69.9% (active); `O=C(Nc1nc(-c2ccccc2Cl)cs1)c1cc(-c2ccc(Cl)cc2)nc2ccc(Cl)cc12`: -21.9% (active); `CCCCCCCCCCCCCCCc1ccc(C(=O)C[n+]2ccccc2)cc1`: -69.3% (active). In the case of `O=C(C(=O)N1CCCCC1)c1ccc(OC2OC(CO)C(O)C(O)C2O)cc1` (stereo not given), the growth was 77.8% (inactive).

Values taken from PubChem BioAssay (NCI).
